Data taken from PubChem BioAssay (NCI).
About 79,000 compounds went through this panel and 15% of them were active in at least one assay; those are over-represented in the sample as a whole. Activity calls are given as the source filed them. Rule as the data show it: active = growth inhibition above about 70%; inactive = the rest.

What was measured:
[1] = NCI Yeast Anticancer Drug Screen. Data for the rad52 strain (AID 147);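 also: 0% = growth of vehicle-treated control cultures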; conditions: S. cerevisiae rad52 mutant growth inhibition, active compounds read high
Method in brief: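 Genetically altered yeast (DNA damage repair defect) treated with compound; inhibition calculated relative to vehicle.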

[2] = NCI Yeast Anticancer Drug Screen. Data for the wt1 strain (AID 149);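 also: 0% = growth of vehicle-treated wt1 cultures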; conditions: S. cerevisiae wt1 strain (SPY 50644) growth inhibition, active compounds read high
Method in brief: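 Compounds are added to wt1 yeast cultures. Growth is then measured. Inhibition is expressed relative to vehicle-treated controls.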

[3] = NCI Yeast Anticancer Drug Screen. Data for the rad50EPP+ strain (AID 151);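 also: 0% = growth of vehicle-treated control cultures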; conditions: S. cerevisiae rad50 mutant strain, active compounds read high
Method in brief: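 Strain rad50EPP+; compound exposure; % growth inhibition vs vehicle.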

[4] = NCI Yeast Anticancer Drug Screen. Data for the mgt1 strain (AID 153); conditions: S. cerevisiae mgt1 mutant growth inhibition, active compounds read high
Method in brief: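 Read-out: yeast growth inhibition vs vehicle control. Strain mgt1, drawn from a panel altered in DNA damage repair or cell cycle control.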

[5] = NCI Yeast Anticancer Drug Screen. Data for the rad50 strain (AID 155);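 also: 0% = growth of vehicle-only cultures of the same strain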; conditions: S. cerevisiae rad50 strain growth inhibition, active compounds read high
Method in brief: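 Inhibition values express reduced yeast growth in compound-treated cultures relative to vehicle-treated controls.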

[6] = NCI Yeast Anticancer Drug Screen. Data for the mec2-1 strain (AID 157); conditions: S. cerevisiae mec2-1 strain, active compounds read high
Method in brief: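 Cells of the genetically defined mec2-1 yeast strain are incubated with test compound. Inhibition of growth is calculated against vehicle-treated controls.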

[7] = NCI Yeast Anticancer Drug Screen. Data for the rad14 strain (AID 159);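 also: 0% = growth of vehicle-treated control cultures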; conditions: S. cerevisiae rad14 strain growth inhibition, active compounds read high
Method in brief: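 A mutant yeast strain defective in DNA damage repair is treated with compound; inhibition of its growth is scored against untreated, vehicle-exposed cultures.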

[8] = NCI Yeast Anticancer Drug Screen. Data for the sgs1 mgt1 strain (AID 161);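 also: 0% = growth of cultures given vehicle only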; conditions: S. cerevisiae sgs1 mgt1 strain, active compounds read high
Method in brief: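 Test agents were incubated with a DNA-repair-mutant yeast strain. Growth was then read and compared against vehicle-treated controls.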

[9] = NCI Yeast Anticancer Drug Screen. Data for the CLN2oe strain (AID 163);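 also: 0% = growth of vehicle-only control cultures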; conditions: S. cerevisiae CLN2oe strain, active compounds read high
Method in brief: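 Strain altered in cell-cycle control, incubated with compound; growth compared to solvent-treated controls.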

[10] = NCI Yeast Anticancer Drug Screen. Data for the cln2 rad14 strain (AID 165);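 also: 0% = growth equal to vehicle treated cultures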; conditions: S. cerevisiae cln2 rad14 strain, active compounds read high
Method in brief: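 The screen exposed genetically defined yeast (cln2 rad14) to test compounds and scored growth inhibition relative to vehicle-treated controls.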

[11] = NCI Yeast Anticancer Drug Screen. Data for the bub3 strain (AID 167); conditions: S. cerevisiae bub3 mutant strain, active compounds read high
Method in brief: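 Steps: expose the mutant yeast strain to compound; grow alongside vehicle-treated cultures; measure growth; express inhibition against the vehicle cultures.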

[12] = NCI Yeast Anticancer Drug Screen. Data for the wt2 strain (AID 169);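 also: 0% = growth of vehicle-treated yeast cultures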; conditions: S. cerevisiae wt2 strain growth inhibition, active compounds read high
Method in brief: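 Steps: yeast strain treated with compound; growth recorded; inhibition calculated relative to cultures given vehicle alone.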

[13] = NCI Yeast Anticancer Drug Screen. Data for the mlh1 strain (AID 171);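 also: 0% = growth of vehicle-treated control cultures of the same strain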; conditions: S. cerevisiae mlh1 strain growth inhibition, active compounds read high
Method in brief: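 Yeast screen: mutant strain plus compound, growth scored against vehicle control wells.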

[14] = NCI Yeast Anticancer Drug Screen. Data for the mlh1 rad18 strain (AID 175); conditions: S. cerevisiae mlh1 rad18 strain growth inhibition, active compounds read high
Method in brief: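 Compound-treated yeast growth, normalised to vehicle controls. Strain bears defined DNA repair mutations.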

[15] = NCI Yeast Anticancer Drug Screen. Data for the rad18 strain (AID 177); conditions: S. cerevisiae rad18 mutant growth inhibition, active compounds read high
Method in brief: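 Inhibition values reflect reduced yeast growth compared with vehicle-treated controls, using a strain engineered with a DNA damage repair defect.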

[16] = at 5.0 µM (retest, dose inferred, filed as 0.5)
[17] = at 50.0 µM (retest, dose inferred, filed as 5.0)

Measured: growth inhibition

CCNC(=O)OCC1C2=C(C(=O)C(C)=C(N)C2=O)N2CC3C(N3C)C12OC (stereo not drawn)
active: [1]; at 100.0 µM 81% | [4]; at 100.0 µM 74% | [5]; [17] 70% | [5]; at 100.0 µM 78% | [6]; [17] 71% | [6]; at 100.0 µM 87% | [7]; at 100.0 µM 78% | [9]; at 100.0 µM 80% | [11]; at 100.0 µM 71% | [13]; at 100.0 µM 84% | [14]; [16] 73% | [14]; [17] 92% | [14]; at 50.0 µM 70.8% | [15]; at 11.0 µM 72% | [15]; at 33.0 µM 89% | [15]; at 100.0 µM 91%
inactive: [1]; at 1.2 µM 4% | [1]; at 3.7 µM 25% | [1]; at 11.0 µM 25% | [1]; at 33.0 µM 63% | [2]; at 1.2 µM -19% | [2]; at 3.7 µM -16% | [2]; at 11.0 µM -4% | [2]; at 33.0 µM 23% | [2]; at 100.0 µM 67% | [3]; at 1.2 µM 6% | [3]; at 3.7 µM -12% | [3]; at 11.0 µM -6% | [3]; at 33.0 µM 13% | [3]; at 100.0 µM 41% | [4]; at 1.2 µM 2% | [4]; at 3.7 µM 2% | [4]; at 11.0 µM 21% | [4]; at 33.0 µM 37% | [5]; at 1.2 µM 14% | [5]; at 3.7 µM 15% | [5]; [16] 34% | [5]; at 11.0 µM 19% | [5]; at 33.0 µM 57% | [5]; at 50.0 µM 58% | [6]; at 1.2 µM 9% | [6]; at 3.7 µM 13% | [6]; [16] 23% | [6]; at 11.0 µM 18% | [6]; at 33.0 µM 58% | [6]; at 50.0 µM 63.6% | [7]; at 1.2 µM -9% | [7]; at 3.7 µM -5% | [7]; at 11.0 µM 8% | [7]; at 33.0 µM 45% | [8]; [16] 23% | [8]; [17] 68% | [8]; at 50.0 µM 47.6% | [9]; at 1.2 µM 4% | [9]; at 3.7 µM 4% | [9]; at 11.0 µM 19% | [9]; at 33.0 µM 41% | [10]; [16] 14% | [10]; [17] 50% | [10]; at 50.0 µM 44.7% | [11]; at 1.2 µM 13% | [11]; at 3.7 µM 9% | [11]; [16] 21% | [11]; at 11.0 µM 10% | [11]; at 33.0 µM 36% | [11]; [17] 50% | [11]; at 50.0 µM 21.8% | [12]; at 1.2 µM -37% | [12]; at 3.7 µM -32% | [12]; at 11.0 µM -28% | [12]; at 33.0 µM 6% | [12]; at 100.0 µM 34% | [13]; at 1.2 µM 15% | [13]; at 3.7 µM 18% | [13]; at 11.0 µM 32% | [13]; at 33.0 µM 56% | [15]; at 1.2 µM 13% | [15]; at 3.7 µM 40%
